This note sets out measurements from PubChem BioAssay (EPA / NIEHS).

What all share (details): mRNA level, 48 h; actives raise or lower the signal
Read-out in assay [1]: 3-Hydroxy-3-Methylglutaryl-CoA Synthase 2 (HMGCS2), HMGCS2 (gene 3158)
Briefly: LTEA_HepaRG_HMGCS2: Life Technologies and Expression Analysis (LTEA) Assay for 3-Hydroxy-3-Methylglutaryl-CoA Synthase 2 (HMGCS2) using HepaRG (AID 2283504). The essentials: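 Expression of HMGCS2 in human HepaRG liver cells is measured by qRT-PCR 48 h after dosing (highest 100 uM, half-log series, 0.5% DMSO). Values come from bidirectional concentration-response fitting with DMSO as baseline.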

Read-out in assay [2]: HGF (gene 3082)
Briefly: LTEA_HepaRG_HGF: Life Technologies and Expression Analysis (LTEA) Assay for Hepatocyte Growth Facto (HGF) using HepaRG (AID 2283505). The essentials:
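Gain or loss of HGF mRNA in human HepaRG liver cells after 48 h chemical exposure; eight concentrations up to 100 uM with 0.5% DMSO vehicle, quantified by TaqMan qRT-PCR.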

Read-out in assay [3]: Insulin Like Growth Factor 1 (IGF1), IGF1 (gene 3479)
Briefly: LTEA_HepaRG_IGF1: Life Technologies and Expression Analysis (LTEA) Assay for Insulin Like Growth Factor 1 (IGF1) using HepaRG (AID 2283506). The essentials:
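Using human HepaRG liver cells, IGF1 transcript induction or suppression is measured 48 h after dosing across eight concentrations capped at 100 uM. Values derive from bidirectional concentration-response fitting with DMSO as baseline.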

Read-out in assay [4]: Intercellular Adhesion Molecule 1 (ICAM1), ICAM1 (gene 3383)
Briefly: LTEA_HepaRG_ICAM1: Life Technologies and Expression Analysis (LTEA) Assay for Intercellular Adhesion Molecule 1 (ICAM1) using HepaRG (AID 2283507). Put shortly:
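Gain or loss of transcript in HepaRG hepatic cells is quantified by qRT-PCR after 48 h chemical exposure (up to 100 uM, half-log steps), with DMSO as baseline.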

Read-out in assay [5]: Insulin-like growth factor-binding protein 1 (IGFBP1), IGFBP1 (gene 3484)
Briefly: LTEA_HepaRG_IGFBP1: Life Technologies and Expression Analysis (LTEA) Assay for Insulin-like growth factor-binding protein 1 (IGFBP1) using HepaRG (AID 2283508). The essentials: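 mRNA induction or loss was quantified by qRT-PCR after 48 h chemical exposure of human HepaRG cells, with 0.5% DMSO as vehicle and baseline. Concentration-response over eight points up to 100 uM.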

Read-out in assay [6]: Interleukin 6 (IL6), IL6 (gene 3569)
Briefly: LTEA_HepaRG_IL6: Life Technologies and Expression Analysis (LTEA) Assay for Interleukin 6 (IL6) using HepaRG (AID 2283509). The essentials:
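HepaRG, ~100,000 cells/well, 48 h pre-culture; serum-free induction medium; cmpd 8-pt half-log from 100 uM, 0.5% DMSO, duplicate, 48 h. Lysis in RLT, TaqMan qRT-PCR; gain or loss vs DMSO.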

Read-out in assay [7]: Interleukin 6 Receptor (IL6R), IL6R (gene 3570)
Briefly: LTEA_HepaRG_IL6R: Life Technologies and Expression Analysis (LTEA) Assay for Interleukin 6 Receptor (IL6R) using HepaRG (AID 2283510).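 For AC50: differentiated human HepaRG liver cells in serum-free induction medium; TaqMan qRT-PCR signal normalized to ACTB GAPDH and POLR2A housekeeping genes.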 Put shortly:
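Concentration-response in human liver HepaRG cells: eight concentrations from 100 uM downward by half-logs, 48 h exposure, 0.5% DMSO vehicle. IL6R mRNA change measured by qRT-PCR and fitted in both directions relative to vehicle.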

Read-out in assay [8]: Potassium channel subfamily K member 1 (KCNK1), KCNK1 (gene 3775)
Briefly: LTEA_HepaRG_KCNK1: Life Technologies and Expression Analysis (LTEA) Assay for Potassium channel subfamily K member 1 (KCNK1) using HepaRG (AID 2283511). Put shortly: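 Gain or loss of KCNK1 mRNA is the read-out, quantified by qRT-PCR against three housekeeping genes after 48 h chemical treatment of human HepaRG liver cells. Concentrations ran from 100 uM downward in half-log steps, vehicle 0.5% DMSO.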

Read-out in assay [9]: Hypoxia-inducible factor 1-alpha (Homo sapiens) (UniProt Q16665)
Briefly: LTEA_HepaRG_HIF1A: Life Technologies and Expression Analysis (LTEA) Assay for Hypoxia-inducible factor 1 (HIF1A) Trancription factor using HepaRG (AID 2283503).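 Note: HIF1A transcript by TaqMan qRT-PCR normalized to ACTB GAPDH and POLR2A.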 The essentials: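 HepaRG, 48 h exposure, 8-pt half-log series from 100 uM, 0.5% DMSO vehicle, duplicates. Readout: HIF1A transcript by qRT-PCR (Fluidigm array), housekeeping-normalised. Bidirectional curve fit vs DMSO baseline.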

Read-out in assay [10]: Keratin 19 (KRT19), KRT19 (gene 3880)
Briefly: LTEA_HepaRG_KRT19: Life Technologies and Expression Analysis (LTEA) Assay for Keratin 19 (KRT19) using HepaRG (AID 2283512). The essentials: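 Gene-expression endpoint in the human liver line HepaRG after 48 h exposure to up to 100 uM test chemical with 0.5% DMSO vehicle; KRT19 mRNA by qRT-PCR, analyzed bidirectionally versus DMSO.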

Structures are written as SMILES. Calls of active or inactive are those of the source. Rule for the calls: active = hit-call score of the fitted dose curve at least 0.9, where 1 is the maximum; inactive = score below 0.9.

Sequence of Hypoxia-inducible factor 1-alpha (Homo sapiens) (Q16665 whole entry, looked up): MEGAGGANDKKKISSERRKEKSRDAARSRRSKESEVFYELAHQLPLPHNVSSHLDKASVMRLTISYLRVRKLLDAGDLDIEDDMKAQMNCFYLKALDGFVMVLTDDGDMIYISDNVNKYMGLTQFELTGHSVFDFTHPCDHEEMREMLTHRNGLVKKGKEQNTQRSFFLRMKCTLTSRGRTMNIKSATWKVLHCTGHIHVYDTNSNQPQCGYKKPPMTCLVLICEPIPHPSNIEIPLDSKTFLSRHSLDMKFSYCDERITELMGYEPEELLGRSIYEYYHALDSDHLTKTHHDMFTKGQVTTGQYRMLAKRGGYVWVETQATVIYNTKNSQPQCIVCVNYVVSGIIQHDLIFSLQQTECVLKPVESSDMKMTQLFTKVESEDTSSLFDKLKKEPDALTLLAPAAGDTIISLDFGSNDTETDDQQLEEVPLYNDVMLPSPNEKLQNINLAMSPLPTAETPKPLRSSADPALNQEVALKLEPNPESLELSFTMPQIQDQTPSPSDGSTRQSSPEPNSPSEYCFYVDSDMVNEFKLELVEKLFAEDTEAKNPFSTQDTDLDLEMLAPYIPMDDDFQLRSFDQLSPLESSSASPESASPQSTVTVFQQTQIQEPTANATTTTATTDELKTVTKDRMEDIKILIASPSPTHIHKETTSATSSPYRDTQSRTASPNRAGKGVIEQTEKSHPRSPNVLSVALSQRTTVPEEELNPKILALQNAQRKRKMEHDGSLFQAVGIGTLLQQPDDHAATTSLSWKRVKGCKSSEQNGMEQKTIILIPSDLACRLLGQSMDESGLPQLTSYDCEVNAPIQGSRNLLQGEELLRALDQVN

What is called AC50 is the midpoint of the concentration-response curve, whichever way the signal moves. As for `Cn1cnc([N+](=O)[O-])c1Sc1ncnc2nc[nH]c12`, the AC50 in [1] was 3.93 µM (active); in [4] it was 3.59 µM (active); in assay [5], 2.75 µM (active); in [8], 4.15 µM (active). Besides, the compound was classed as inactive in assay [2], in [3], in assay [6] and in assay [7].
For `CCOCCOCCOCCO`, the compound was called inactive in [9], in assay [1], in assay [2], in [3], in assay [4] and in [5]. In addition, the outcome in assay [6], in assay [7], in assay [8] and in assay [10] was inactive.
`CC[C@H]1OC(=O)[C@H](C)[C@@H](O[C@H]2C[C@@](C)(OC)[C@@H](O)[C@H](C)O2)[C@H](C)[C@@H](O[C@@H]2O[C@H](C)C[C@H](N(C)C)[C@H]2O)[C@](C)(O)C[C@@H](C)C(=O)[C@H](C)[C@@H](O)[C@]1(C)O`: the outcome in assay [1], in assay [2], in assay [3], in assay [4], in [5] and in [6] was inactive. The call in assay [7], in [8] and in assay [10] was inactive.
In the case of `CCCN(C1CCN(C(=O)C2CCNCC2)CC1)[C@@H]1CCc2ccc(OC)cc2C1`, the AC50 in assay [9] was 88.2 µM (active); in assay [3], 50 µM (active); in assay [4] it was 77.4 µM (active); in assay [5] it was 69.5 µM (active); in [6], 84.2 µM (active); in assay [7], 50 µM (active). Also, the AC50 in [10] is 13.6 µM (active). Also, the compound was classed as inactive in [2] and in [8].
On to `NC(=O)NO`, for which the compound was called inactive in assay [1], in assay [2], in assay [4], in assay [5], in assay [6] and in [7]. The compound was called inactive in assay [8]. Also, the AC50 in assay [3] is 14.3 µM (active).
With `CCCCC(CC)COC(=O)CCCCCCCCC(=O)OCC(CC)CCCC` (configuration not stated), the call in assay [9], in assay [1], in assay [2], in [3], in assay [4] and in assay [5] was inactive. The compound was called inactive in assay [6], in assay [7], in assay [8] and in assay [10].
Take `CCCCCCCCCCCCc1ccccc1`: the call in assay [9], in assay [1], in [2], in assay [3], in assay [4] and in [5] was inactive. For the same compound, the compound was classed as inactive in assay [6], in assay [7], in [8] and in [10].
`COCCOc1cc2cc(C(=O)NC3CCN(C(C)C)CC3)n(CC(=O)Nc3ccc(Cl)cn3)c2cn1`: the AC50 is 72.9 µM (active) in assay [9]; 47.2 µM (active) in assay [1]; 13.8 µM (active) in assay [3]; 45 µM (active) in [5]; 10.6 µM (active) in assay [7]; 7.89 µM (active) in assay [10]. The compound was called inactive in [2], in [4], in assay [6] and in assay [8].
In the case of `CCCCCCc1ccc(O)cc1O`, the outcome in assay [9], in assay [1], in assay [2], in assay [3], in assay [4] and in [5] was inactive. The compound was classed as inactive in assay [6], in assay [7], in [8] and in assay [10].
Consider `Cc1ccc(O)cc1`, for which the outcome in assay [1], in assay [2], in assay [3], in assay [4], in assay [5] and in assay [6] was inactive. Besides, the outcome in assay [7] and in assay [8] was inactive.
In the case of `Cn1c(=O)cc(Oc2ccc(F)cc2F)c2cnc(NCC(C)(C)O)nc21`, the compound was classed as inactive in assay [9], in [1], in assay [2], in assay [4], in assay [5] and in assay [6]. Also, the call in [7] and in assay [8] was inactive. The AC50 was 12.6 µM (active) in [3] and 18.3 µM (active) in assay [10].
Consider `CC(C)=CCC/C(C)=C\CO`, for which the compound was classed as inactive in assay [1], in assay [2], in [3], in assay [4], in assay [5] and in assay [7]. The call in assay [8] and in assay [10] was inactive.
As for `CC[C@H]1CC[C@H](NCc2cc3c(cc2OC)[C@H]2C[C@H]2C(=O)N3C)[C@H](c2ccccc2)N1`, the outcome in assay [9], in assay [1], in assay [2], in assay [3], in assay [4] and in assay [5] was inactive. Also, the compound was classed as inactive in [6], in assay [7], in [8] and in assay [10].
With `CC(C)c1cccc(C(C)C)c1N1C(=O)c2ccc(O)cc2C1=O`, the compound was classed as inactive in assay [9], in assay [3], in [4], in assay [5], in assay [6] and in assay [7]. Further, the outcome in assay [8] was inactive. For the same compound, the results for the AC50 in assay [1], in assay [2] and in assay [10] were 80.7 µM (active), 93 µM (active) and 88.7 µM (active), respectively.
As for `CC(C)=CCC/C(C)=C/CO`, the call in [1], in [2], in assay [3], in assay [4], in assay [5] and in [6] was inactive. The call in [7], in assay [8] and in assay [10] was inactive.
On to `Nc1nc2ncc(CNc3ccc(C(=O)N[C@@H](CCC(=O)O)C(=O)O)cc3)nc2c(=O)[nH]1`, for which the call in assay [1], in assay [2], in [3], in [4], in [5] and in [6] was inactive. In addition, the compound was classed as inactive in assay [7], in assay [8] and in assay [10].
Turning to `CC(=O)c1ccc2c(c1)[C@H](NC(=O)c1ccc(F)cc1)[C@@H](O)C(C)(C)O2`, the call in [9], in [2], in [3], in assay [4], in assay [5] and in [6] was inactive. The outcome in [7] and in [8] was inactive.
With `Fc1ccccc1[C@@H](F)COC1CCC(Nc2ncnc3[nH]ncc23)CC1` (some centres not stated), the AC50 in [9] was 33.1 µM (active); in [1], 45.2 µM (active); in [3], 50 µM (active); in [4], 50 µM (active); in [5], 63.8 µM (active); in assay [6] it was 73.7 µM (active). The compound was classed as inactive in assay [8].
Take `O=C(O)c1cc(N=Nc2ccc(S(=O)(=O)Nc3ccccn3)cc2)ccc1O`: the compound was called inactive in [1], in [2], in assay [3], in assay [4], in assay [6] and in assay [7]. The compound was classed as inactive in assay [8] and in assay [10].
For `Cc1ccc(N)cc1O`, the outcome in [9], in assay [1], in [2], in [3], in [4] and in assay [5] was inactive. The compound was called inactive in [6], in [7], in assay [8] and in assay [10].
On to `CC(C)=CCCC(C)CCO` (configuration not stated), for which the compound was classed as inactive in assay [9], in assay [1], in assay [2], in assay [3], in assay [4] and in assay [5]. For the same compound, the call in assay [6], in assay [7], in [8] and in [10] was inactive.
In the case of `CC(O)CN(CCN(CC(C)O)CC(C)O)CC(C)O` (configuration not stated), the result in [1], in assay [2], in assay [3], in assay [4], in assay [5] and in assay [6] was inactive. Further, the compound was called inactive in assay [7] and in assay [8].
`O=C1CCC(N2C(=O)c3ccccc3C2=O)C(=O)N1` (configuration not stated): the result in [1], in assay [2], in assay [3], in assay [4], in assay [5] and in assay [6] was inactive. In addition, the outcome in assay [7] and in assay [8] was inactive.
